Data: PubChem BioAssay (NCATS)
Values joined by “and” are separate entries in the source; they are usually repeats but may differ in a detail not shown here. Equal entries are not always repeated. Inconclusive results are not listed. Active and inactive are the calls of the source. Unless noted, calls come from the whole dose curve; as a rule, active = well fitted curve in either direction with a large enough effect (not every such curve was filed as active); inconclusive = small, poorly fitted or top-dose-only effect, or another doubt; inactive = flat fitted curve, though single readings scatter.

Columns and labels:
[1] = Stat Signaling Pathway (AID 446); conditions: ME-180 (cervical carcinoma) SIE beta-lactamase reporter, IL-6 stimulated, 5 h; at 38 µM (top of the series) unless noted;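 note: ME-180 cervical cancer cells given 40 pM IL-6 alongside compound; SIE-controlled beta-lactamase reporter measured as 460/530 nm FRET emission ratio; % is set by controls: 0 for no effect and ±100 for the full control effect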
Procedure, shortened: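 Emission at 460 and 530 nm (excitation 405 nm) reports SIE-controlled beta-lactamase in ME-180 cells. Cells received compound with 40 pM IL-6 for 5 hrs at 37 C; data scaled between 300 pM IL-6 and 125 nM JAK-inhibitor controls.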

[2] = target: Glucocorticoid receptor (Homo sapiens) (UniProt P04150); assay: GR-GFP Redistribution (AID 450;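 active = compounds whose dose series gives a full or clear partial fitted curve of increased nuclear translocation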; note: potency is the fitted concentration of half-maximal effect); conditions: U2OS GR-GFP nuclear translocation, laser cytometry, 2 h
[3] = target: Glucocorticoid receptor (Homo sapiens) (UniProt P04150); assay: GR-EFC Redistribution (AID 451; calls by dose curve; note: potency is the fitted concentration of half-maximal effect); conditions: CHO-K1 GR-EFC translocation, beta-gal luminescence, 2 h
Procedure, shortened: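 CHO-K1 cells expressing nuclear EA and GR-ED fragments of b-gal; compounds titrated up to 46 uM final, 2 h at 37 C. GR nuclear translocation read as complemented b-gal luminescence after 1 h RT detection.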

[4] = target: Mitogen-activated protein kinase 10 (Mus musculus) (UniProt Q61831); assay: JNK3 AlphaScreen Assay (AID 530);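 note: kinase came from lysate of stimulated human HepG2 cells; signal reports phosphorylation of biotinylated GST-cJun 1-79 at Ser73 with 10 µM ATP; % is set by controls: 0 for no effect and ±100 for the full control effect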
Procedure, shortened: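 HepG2 lysate (IL-1b/TNFa pre-activated) + biotin-GST-cJun 1-79 + anti-pSer73 cJun; cpd titration, 15 min RT; ATP 10 uM start; Tris pH 7.6, MgCl2, DTT, vanadate; beads in EDTA buffer; AlphaScreen.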

Chain of Glucocorticoid receptor (Homo sapiens) (P04150 whole entry, looked up, the tested form may be a part): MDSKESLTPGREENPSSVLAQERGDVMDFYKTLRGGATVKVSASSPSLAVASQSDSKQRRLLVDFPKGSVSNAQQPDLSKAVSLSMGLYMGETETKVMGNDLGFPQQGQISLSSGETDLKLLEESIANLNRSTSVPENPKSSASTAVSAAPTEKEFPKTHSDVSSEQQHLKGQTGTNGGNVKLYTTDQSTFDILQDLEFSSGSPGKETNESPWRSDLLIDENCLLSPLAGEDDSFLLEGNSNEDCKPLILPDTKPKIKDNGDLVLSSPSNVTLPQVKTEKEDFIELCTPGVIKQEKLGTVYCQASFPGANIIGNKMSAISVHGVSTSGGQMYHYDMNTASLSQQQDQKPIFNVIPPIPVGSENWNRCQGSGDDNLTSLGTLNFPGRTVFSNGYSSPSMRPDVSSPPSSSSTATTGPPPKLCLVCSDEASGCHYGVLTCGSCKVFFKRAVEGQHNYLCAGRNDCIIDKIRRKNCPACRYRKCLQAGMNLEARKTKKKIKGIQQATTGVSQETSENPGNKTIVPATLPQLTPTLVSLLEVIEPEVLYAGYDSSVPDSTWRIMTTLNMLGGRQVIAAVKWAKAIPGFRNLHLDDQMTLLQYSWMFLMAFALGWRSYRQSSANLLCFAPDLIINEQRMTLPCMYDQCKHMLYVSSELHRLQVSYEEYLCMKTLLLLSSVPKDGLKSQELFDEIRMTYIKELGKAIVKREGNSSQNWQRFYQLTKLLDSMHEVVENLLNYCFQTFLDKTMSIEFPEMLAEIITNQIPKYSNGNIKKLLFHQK

COc1ccc(-c2ccc(N)[n+](CCCC(=O)O)n2)cc1
inactive: activity, negative = inhibition [1] 5.04% [at 17.2 µM] | Potency [2] > 46 µM and > 20.6 µM | Potency [3] > 46 µM and > 20.6 µM | outcome [4]

N[C@H](C(=O)O)c1cc(O)cc(O)c1
inactive: activity, negative = inhibition [1] 9.71% | Potency [2] > 46 µM | Potency [3] > 46 µM | outcome [4]

Nc1ccc2c3c(cccc13)C(=O)NC2=O
inactive: activity, negative = inhibition [1] -25.5% | Potency [2] > 46 µM | Potency [3] > 46 µM | outcome [4]

CCCCCCC/C=C\CCCCCCCCC(=O)O
inactive: activity, negative = inhibition [1] -1.08% | Potency [2] > 46 µM | Potency [3] > 46 µM | outcome [4]

Cc1ccc2c(c1)C(N1CCN(C)CC1)=Nc1cccnc1N2
inactive: activity, negative = inhibition [1] 0.822% | Potency [2] > 46 µM | Potency [3] > 46 µM | outcome [4]

Fc1ccc(CN(C2=NCCN2)c2c(Cl)cccc2Cl)cc1
inactive: activity, negative = inhibition [1] -4.64% | Potency [2] > 46 µM | Potency [3] > 46 µM | outcome [4]

[Li+]
inactive: activity, negative = inhibition [1] -7.38% | Potency [2] > 46 µM | Potency [3] > 46 µM | outcome [4]

O=C(O)C1=CCCN(CCON=C(c2ccccc2)c2ccccc2)C1
inactive: activity, negative = inhibition [1] -1.1% | Potency [2] > 46 µM | Potency [3] > 46 µM | outcome [4]

c1ccc2nc(C3=NCCN3)ccc2c1
inactive: activity, negative = inhibition [1] 0.247% | Potency [2] > 46 µM | Potency [3] > 46 µM | outcome [4]

NC(N)=NC(N)=Nc1cccc(Cl)c1
inactive: activity, negative = inhibition [1] 15.9% | Potency [2] > 46 µM | Potency [3] > 46 µM | outcome [4]

O=C(c1ccc2c(c1)OCCO2)N1CCCCC1
inactive: activity, negative = inhibition [1] 25% | Potency [2] > 46 µM | Potency [3] > 46 µM | outcome [4]

Nn1nnc2ccccc21
inactive: activity, negative = inhibition [1] 9.14% | Potency [2] > 46 µM | Potency [3] > 46 µM | outcome [4]

N=C(N)c1ccc(N)cc1
inactive: activity, negative = inhibition [1] -11.4% | Potency [2] > 46 µM | Potency [3] > 46 µM | outcome [4]

O=c1cc(-c2ccccc2)[nH]c2nc(Cl)ccc12
inactive: activity, negative = inhibition [1] -25.2% | Potency [2] > 46 µM | Potency [3] > 46 µM | outcome [4]

Nc1nc2[nH]c(=O)cnc2c(=O)[nH]1
inactive: activity, negative = inhibition [1] 29.5% | Potency [2] > 46 µM | Potency [3] > 46 µM | outcome [4]

Cc1nc2c(OCc3ccccc3)cccn2c1CC#N
inactive: activity, negative = inhibition [1] -13.9% | Potency [2] > 46 µM | Potency [3] > 46 µM | outcome [4]

Cc1nc(N=Nc2ccc(C(=O)O)cc2)c(COP(=O)(O)O)c(C=O)c1O
inactive: activity, negative = inhibition [1] -19.4% | Potency [2] > 46 µM | Potency [3] > 46 µM | outcome [4]

C[N+](C)(C)CC=O
inactive: activity, negative = inhibition [1] 17.9% | Potency [2] > 46 µM | Potency [3] > 46 µM | outcome [4]

N[C@@H](Cc1c[nH]c2ccccc12)C(=O)O
inactive: activity, negative = inhibition [1] -9.87% | Potency [2] > 46 µM | Potency [3] > 46 µM | outcome [4]

O=C(O)c1cc(=O)cc(C(=O)O)[nH]1
inactive: activity, negative = inhibition [1] 10.8% | Potency [2] > 46 µM | Potency [3] > 46 µM | outcome [4]

COc1ccc2c(c1)c(CC(=O)O)c(C)n2C(=O)c1ccccc1
inactive: activity, negative = inhibition [1] -19% | Potency [2] > 46 µM | Potency [3] > 46 µM | outcome [4]

Cn1c(=O)c2[nH]c(-c3ccc(S(=O)(=O)O)cc3)nc2n(C)c1=O
inactive: activity, negative = inhibition [1] 18% | Potency [2] > 46 µM | Potency [3] > 46 µM | outcome [4]

O=C(O)/C(=C/c1c(C(=O)O)[nH]c2cc(Cl)cc(Cl)c12)c1ccccc1
inactive: activity, negative = inhibition [1] 10.5% | Potency [2] > 46 µM | outcome [4]

NC(N)=NC(N)=Nc1ccccc1
inactive: activity, negative = inhibition [1] -15.1% | Potency [2] > 46 µM | Potency [3] > 46 µM | outcome [4]

COc1ccc(NC(=O)c2ccc(-c3ccc(-c4noc(C)n4)cc3C)cc2)cc1N1CCN(C)CC1
inactive: activity, negative = inhibition [1] -18.9% | Potency [2] > 46 µM | outcome [4]

CCCn1c(=O)c2[nH]c(-c3ccc(S(=O)(=O)O)cc3)nc2n(CCC)c1=O
inactive: activity, negative = inhibition [1] 42.3% | Potency [2] > 46 µM | Potency [3] > 46 µM | outcome [4]

Cc1nc(N=Nc2ccc(S(=O)(=O)O)cc2S(=O)(=O)O)c(COP(=O)(O)O)c(C=O)c1O
inactive: activity, negative = inhibition [1] 5.69% | Potency [2] > 46 µM | Potency [3] > 46 µM | outcome [4]
